Reference: PubChem BioAssay AID1159580 (chemical genetic matrix, 2015)
The whole screen tested about 5,500 compounds, of which about 2,000 (36%) were called active. Another 18% or so got no clear call; they are omitted. Cut-off read from the data, not from the text of the source: active = normalized growth mostly below about 0.91 (no sharp cut-off); inconclusive = no clear call, values can overlap the other calls; inactive = mostly above about 0.92. The list shows a part of the results.

Experiment: chemical genetic growth profiling, strain panel (AID 1159580);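 note: tested at 20 µM; growth read once vehicle control cultures reached saturation at 30 °C; 1 = growth at the plate median or of vehicle wells; lower values mean less growth of the strain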
Conditions: growth OD

Measured: normalized growth

COc1ccc2c(c1)O[C@@H]1COc3cc(OC)c(OC)cc3[C@@H]1C2=O
inactive: S. cerevisiae deletion strains, locus YJR066W, strain TOR1, stronger effect = lower value 0.92 | S. cerevisiae deletion strains, locus YKL009W, strain mrt4, stronger effect = lower value 1.01 | S. cerevisiae deletion strains, locus YKL068W, stronger effect = lower value 0.984 | S. cerevisiae deletion strains, locus YKL085W, strain MDH1 (second series), stronger effect = lower value 0.984 | S. cerevisiae deletion strains, locus YKL085W, strain MDH1, stronger effect = lower value 0.984 | S. cerevisiae deletion strains, locus YKR001C, strain vps1, stronger effect = lower value 0.912 | S. cerevisiae deletion strains, locus YKR026C, strain gcn3, stronger effect = lower value 0.992 | S. cerevisiae deletion strains, locus YKR091W, strain srl3, stronger effect = lower value 0.988 | S. cerevisiae deletion strains, locus YLR039C, strain RIC1, stronger effect = lower value 0.914 | S. cerevisiae deletion strains, locus YLR058C, strain SHM2, stronger effect = lower value 0.9 | S. cerevisiae deletion strains, locus YLR113W, strain HOG1, stronger effect = lower value 0.983 | S. cerevisiae deletion strains, locus YLR262C, strain YPT6 (second series), stronger effect = lower value 0.994 | S. cerevisiae deletion strains, locus YLR262C, strain YPT6, stronger effect = lower value 0.928 | S. cerevisiae deletion strains, locus YLR357W, strain rsc2, stronger effect = lower value 0.932 | S. cerevisiae deletion strains, locus YLR370C, strain arc18, stronger effect = lower value 0.984 | S. cerevisiae deletion strains, locus YLR384C, strain iki3, stronger effect = lower value 1.01 | S. cerevisiae deletion strains, locus YMR231W, strain pep5, stronger effect = lower value 0.991 | S. cerevisiae deletion strains, locus YMR263W, strain SAP30, stronger effect = lower value 0.922 | S. cerevisiae deletion strains, locus YMR307W, strain GAS1, stronger effect = lower value 0.909 | S. cerevisiae deletion strains, locus YNL183C, strain NPR1, stronger effect = lower value 0.927 | S. cerevisiae deletion strains, locus YNL209W, strain ssb2, stronger effect = lower value 1.01 | S. cerevisiae deletion strains, locus YNL250W, strain rad50, stronger effect = lower value 0.936 | S. cerevisiae deletion strains, locus YNL271C, strain bni1, stronger effect = lower value 0.963 | S. cerevisiae deletion strains, locus YNL298W, strain CLA4, stronger effect = lower value 0.97 | S. cerevisiae deletion strains, locus YNR049C, strain mso1, stronger effect = lower value 0.951 | S. cerevisiae deletion strains, locus YNR052C, strain pop2, stronger effect = lower value 0.948 | S. cerevisiae deletion strains, locus YOL012C, strain htz1 0.241 | S. cerevisiae deletion strains, locus YOR061W, strain CKA2, stronger effect = lower value 0.967 | S. cerevisiae deletion strains, locus YOR083W, strain WHI5, stronger effect = lower value 0.916 | S. cerevisiae deletion strains, locus YOR106W, strain vam3, stronger effect = lower value 0.871 | S. cerevisiae deletion strains, locus YOR184W, strain ser1, stronger effect = lower value 0.896 | S. cerevisiae deletion strains, locus YOR231W, strain MKK1, stronger effect = lower value 0.977 | S. cerevisiae deletion strains, locus YPL055C, strain LGE1, stronger effect = lower value 0.775 | S. cerevisiae deletion strains, locus YPL106C, strain sse1, stronger effect = lower value 1.04 | S. cerevisiae deletion strains, locus YPL256C, strain CLN2, stronger effect = lower value 1.01 | S. cerevisiae deletion strains, locus YPR141C, strain kar3, stronger effect = lower value 0.959
active: S. cerevisiae deletion strains, locus YJR043C, strain POL32, stronger effect = lower value 0.719 | S. cerevisiae deletion strains, locus YJR075W, strain HOC1, stronger effect = lower value 0.776 | S. cerevisiae deletion strains, locus YKL160W, strain elf1, stronger effect = lower value 0.428 | S. cerevisiae deletion strains, locus YLL001W, strain dnm1, stronger effect = lower value 0.794 | S. cerevisiae deletion strains, locus YLL026W, stronger effect = lower value 0.557 | S. cerevisiae deletion strains, locus YLL041C, strain sdh2, stronger effect = lower value 0.674 | S. cerevisiae deletion strains, locus YLR027C, strain aat2, stronger effect = lower value 0.445 | S. cerevisiae deletion strains, locus YLR102C, strain apc9, stronger effect = lower value 0.696 | S. cerevisiae deletion strains, locus YLR221C, strain rsa3, stronger effect = lower value 0.377 | S. cerevisiae deletion strains, locus YLR258W, strain gsy2, stronger effect = lower value 0.705 | S. cerevisiae deletion strains, locus YLR268W, strain sec22, stronger effect = lower value 0.739 | S. cerevisiae deletion strains, locus YLR320W, strain mms22, stronger effect = lower value 0.228 | S. cerevisiae deletion strains, locus YLR342W, strain FKS1, stronger effect = lower value 0.665 | S. cerevisiae deletion strains, locus YLR371W, strain rom2, stronger effect = lower value 0.854 | S. cerevisiae deletion strains, locus YLR418C, strain cdc73, stronger effect = lower value 0.546 | S. cerevisiae deletion strains, locus YML016C, strain PPZ1, stronger effect = lower value 0.84 | S. cerevisiae deletion strains, locus YML032C, strain rad52, stronger effect = lower value 0.521 | S. cerevisiae deletion strains, locus YML120C, strain ndi1, stronger effect = lower value 0.59 | S. cerevisiae deletion strains, locus YML124C, strain tub3, stronger effect = lower value 0.874 | S. cerevisiae deletion strains, locus YMR058W, strain fet3, stronger effect = lower value 0.537 | S. cerevisiae deletion strains, locus YMR078C, strain ctf18, stronger effect = lower value 0.373 | S. cerevisiae deletion strains, locus YMR125W, strain sto1, stronger effect = lower value 0.612 | S. cerevisiae deletion strains, locus YMR129W, stronger effect = lower value 0.908 | S. cerevisiae deletion strains, locus YMR205C, strain PFK2, stronger effect = lower value 0.23 | S. cerevisiae deletion strains, locus YMR223W, strain ubp8, stronger effect = lower value 0.78 | S. cerevisiae deletion strains, locus YNL067W, strain RPL9B, stronger effect = lower value 0.858 | S. cerevisiae deletion strains, locus YNL071W, strain lat1, stronger effect = lower value 0.246 | S. cerevisiae deletion strains, locus YNL153C, strain GIM3, stronger effect = lower value 0.597 | S. cerevisiae deletion strains, locus YNL233W, strain BNI4, stronger effect = lower value 0.427 | S. cerevisiae deletion strains, locus YNL248C, strain rpa49, stronger effect = lower value 0.814 | S. cerevisiae deletion strains, locus YNL307C, strain MCK1, stronger effect = lower value 0.183 | S. cerevisiae deletion strains, locus YNL322C, strain KRE1 (second series), stronger effect = lower value 0.761 | S. cerevisiae deletion strains, locus YOL147C, strain pex11, stronger effect = lower value 0.25 | S. cerevisiae deletion strains, locus YOR001W, strain rrp6, stronger effect = lower value 0.689 | S. cerevisiae deletion strains, locus YOR069W, strain VPS5, stronger effect = lower value 0.905 | S. cerevisiae deletion strains, locus YOR070C, strain gyp1, stronger effect = lower value 0.528 | S. cerevisiae deletion strains, locus YOR080W, strain dia2, stronger effect = lower value 0.839 | S. cerevisiae deletion strains, locus YOR136W, strain idh2, stronger effect = lower value 0.767 | S. cerevisiae deletion strains, locus YOR144C, strain elg1, stronger effect = lower value 0.573 | S. cerevisiae deletion strains, locus YOR265W, strain rbl2, stronger effect = lower value 0.797 | S. cerevisiae deletion strains, locus YOR270C, strain vph1, stronger effect = lower value 0.593 | S. cerevisiae deletion strains, locus YOR290C, strain snf2, stronger effect = lower value 0.315 | S. cerevisiae deletion strains, locus YOR316C, strain cot1, stronger effect = lower value 0.771 | S. cerevisiae deletion strains, locus YPL051W, strain arl3, stronger effect = lower value 0.803 | S. cerevisiae deletion strains, locus YPL078C, strain atp4, stronger effect = lower value 0.635 | S. cerevisiae deletion strains, locus YPL240C, strain hsp82, stronger effect = lower value 0.714 | S. cerevisiae deletion strains, locus YPR119W, strain clb2, stronger effect = lower value 0.731 | S. cerevisiae deletion strains, locus YPR163C, strain tif3, stronger effect = lower value 0.438 | S. cerevisiae deletion strains, locus YPR167C, strain met16, stronger effect = lower value 0.886 | S. cerevisiae deletion strains, strain wtn01, stronger effect = lower value 0.686 | S. cerevisiae strains, strain wild type, stronger effect = lower value 0.753
